Test results taken from PubChem BioAssay (NCATS).
Results filed as inconclusive are left out. Active and inactive are the calls of the source. Unless noted, calls follow the shape of the dose curve; as a rule, active = well fitted curve in either direction with a large enough effect (not every such curve was filed as active); inconclusive = small, poorly fitted or top-dose-only effect, or another doubt; inactive = flat fitted curve, though single readings scatter.

Assays:
[1] = biological target: Lysosomal acid glucosylceramidase (Homo sapiens) (UniProt P04062); assay: Glucocerebrosidase-p2 (AID 348; in the data active = potency below about 10 µM; also: potency is read from the fitted curve at half-maximal effect); conditions: purified GBA, blue fluorogenic substrate, 40 min
In short: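 Compounds titrated from 0.6 nM upwards against 0.2 nM enzyme in pH 5.9 citric acid/KH2PO4, taurocholate, tween-20; blue fluorogenic substrate 80 uM, 40 min room temperature, stopped and read Ex 365/Em 440 for AC50.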

[2] = AP1 Signaling Pathway (AID 357); conditions: ME-180 AP-1-bla reporter, EGF-induced, beta-lactamase ratio, 5 h; at 7.69 µM (top of the series) unless noted;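 also: ME-180 reporter cells stimulated with EGF at its EC50 level; % is scaled to controls: 0 for no effect and ±100 for the full control effect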
In short: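 In this screen, ME-180 cells in Opti-MEM with 0.5% dialyzed FBS received EC50 EGF and compound titrations for 5 h. AP-1 reporter beta-lactamase was detected via CCF4 ratio, giving AC50 for positive and negative modulators.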

[3] = biological target: Cytochrome P450 1A2 (Homo sapiens) (UniProt P05177); assay: p450-cyp1a2 (AID 410; calls by dose curve; also: potency is read from the fitted curve at half-maximal effect;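 as to activity change, negative = inhibition: -100% = full effect of reference inhibitor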); conditions: recombinant CYP1A2, luciferin-ME demethylation, luminescence; series mostly up to 57 µM
In short: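 Human CYP1A2 (20nM) demethylated Luciferin-ME at its Km (100uM) in 100mM KPO4. After 10 min compound preincubation, NADPH regeneration ran the reaction 60 min at room temperature. Luciferin was read by luminescence, normalized to 57 uM furafylline.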

[4] = NFAT Signaling Pathway (AID 444); conditions: Jurkat NFAT-bla M1, carbachol, beta-lactamase ratio, 5 h; at 7.69 µM (top of the series) unless noted;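 also: carbachol stimulus at about its EC50 of 1 µM final; % is scaled to controls: 0 for no effect and ±100 for the full control effect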
In short: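 Jurkat cells carrying an NFAT-driven β-lactamase reporter and co-transfected muscarinic M1 receptor were treated with compound plus carbachol (1 uM final, an EC50 level) for 5 h at 37 °C. CCF4 loading followed for 1 h at RT; 460/530 nm ratio gave %activity.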

[5] = Stat Signaling Pathway (AID 446); conditions: ME-180 SIE beta-lactamase reporter, IL-6 stimulated, 5 h; at 7.69 µM (top of the series) unless noted;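 also: ME-180 cervical cancer cells given 40 pM IL-6 alongside compound; SIE-controlled beta-lactamase reporter measured as 460/530 nm FRET emission ratio; % is scaled to controls: 0 for no effect and ±100 for the full control effect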
In short: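 ME-180 SIE-bla cells; overnight plating; cpd + IL-6 40 pM, 5 h, 37 C; LiveBLAzer 2.5 h RT; 460/530 nm emission ratio. Normalized to 300 pM IL-6 and 125 nM JAK inhibitor controls.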

[6] = biological target: Glucocorticoid receptor (Homo sapiens) (UniProt P04150); assay: GR-GFP Redistribution (AID 450;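 active = compounds whose dose series gives a full or clear partial fitted curve of increased nuclear translocation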; also: potency is read from the fitted curve at half-maximal effect); conditions: U2OS GR-GFP nuclear translocation, laser cytometry, 2 h
[7] = biological target: Glucocorticoid receptor (Homo sapiens) (UniProt P04150); assay: GR-EFC Redistribution (AID 451; calls by dose curve; also: potency is read from the fitted curve at half-maximal effect); conditions: CHO-K1 GR-EFC translocation, beta-gal luminescence, 2 h
In short: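 CHO-K1 cells stably expressing nuclear-localized β-gal enzyme acceptor and GR fused C-terminally to the enzyme donor fragment; ligand-driven nuclear translocation restores β-gal by complementation. Compounds titrated up to 46 uM final, 2 h at 37 °C; luminescence read.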

[8] = biological target: Mitogen-activated protein kinase 10 (Mus musculus) (UniProt Q61831); assay: JNK3 AlphaScreen Assay (AID 530); conditions: JNK3 lysate, c-Jun phosphorylation; series mostly up to 57.1 µM;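 also: kinase came from lysate of stimulated human HepG2 cells; signal reports phosphorylation of biotinylated GST-cJun 1-79 at Ser73 with 10 µM ATP; % is scaled to controls: 0 for no effect and ±100 for the full control effect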
In short: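 JNK3 came from HepG2 lysates pre-activated with IL-1beta and TNF-alpha and phosphorylated biotinylated GST-cJun (1-79) at 10 uM ATP, pH 7.6, room temperature. Compounds were titrated. AlphaScreen signal used anti-phospho-cJun (Ser73) antibody.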

[9] = biological target: 3',5'-cyclic-AMP phosphodiesterase 4B (Homo sapiens) (UniProt Q07343); assay: qHTS Assay for Inhibitors of PDE-IV (AID 607; active = well fitted activation curve with a large enough effect in the main read-out, with a control signal flat, not every such curve was filed as active; also: % of control where 0% means no effect); conditions: HEK293 ACTOne CNG channel cells, membrane potential fluorescence; series mostly up to 22.9 µM
In short: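 ACTOne HEK293 cells carry a modified cAMP-gated CNG channel and express endogenous PDE4; plated 1000 cells/well, compounds up to 22.9 uM final. Membrane-potential dye fluorescence (ex 535/em 590) was read; parental cells received 10 uM forskolin + 100 uM RO 20-1724.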

[10] = biological target: Cytochrome P450 3A4 (Homo sapiens) (UniProt P08684); assay: qHTS Assay for Inhibitors and Substrates of Cytochrome P450 3A4 (AID 884; active = well fitted curve in the direction sought with a large enough effect; an effect the other way counts as inactive or inconclusive; also: potency is read from the fitted curve at half-maximal effect; nearly all actives have a fitted effect of over 50% in size); conditions: recombinant CYP3A4, Luciferin-PPXE luminescence; series mostly up to 57.1 µM
In short: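 20 nM human CYP3A4 with 25 uM Luciferin-PPXE (at KM) in 200 mM KPO4, preincubated 10 min with compound; NADPH regeneration started a 60 min RT reaction. Luciferin detected by luminescence, normalized to 57 uM ketoconazole as full inhibition.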

[11] = biological target: Cytochrome P450 3A4 (Homo sapiens) (UniProt P08684); assay: qHTS Assay for Activators of Cytochrome P450 3A4 (AID 885; active = well fitted curve in the direction sought with a large enough effect; an effect the other way counts as inactive or inconclusive; also: nearly all actives have a fitted effect of over 65% in size); conditions: recombinant CYP3A4, Luciferin-PPXE luminescence, 60 min; series mostly up to 57.1 µM
In short: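 20nM CYP3A4 + 25uM Luciferin-PPXE (=KM), 200mM KPO4; cpd 10 min RT; NADPH regen, 60 min RT; stop w/ detection buffer, 20 min; luminescence. Normalized to 57 uM ketoconazole.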

[12] = Confirmation and Secondary Assay for Modulators of Hemoglobin Beta Chain Splicing at IVS2 654 locus (AID 910; active = well fitted curve in the direction sought with a large enough effect; an effect the other way counts as inactive or inconclusive;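 also: per-well total GFP intensity by laser scanning cytometry after 2-day treatment; % of control where 0% means no effect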); conditions: HeLa EGFP-654 splicing reporter, GFP fluorescence, 48 h; series mostly up to 38.3 µM
In short: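 HeLa cells stably carrying EGFP interrupted by mutant beta-globin IVS2-654 intron (CMV-driven) were treated with compound for 2 days at 37C; corrected splicing was scored as total peak GFP intensity per well (488 nm excitation, 500-520 nm emission).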

[13] = qHTS Assay for Lipid Storage Modulators (AID 1519; calls by dose curve); conditions: Drosophila S3 cells, BODIPY lipid droplet/cell ratio, laser cytometry, cells loaded with oleic acid; for activity change, negative = inhibition: at 57.5 µM (top of the series)
In short: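 Cells seeded at 5,000 per well were treated with compounds over a concentration series and loaded with oleic acid (400 uM, as added). Lipid droplet fluorescence (488 nm excitation, 500-530 nm channel) was read by laser-scanning cytometry and normalized to 20 uM Triacsin C.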

[14] = Primary qHTS for small molecule stabilizers of the endoplasmic reticulum resident proteome: Secreted ER Calcium Modulated Protein (SERCaMP) assay (AID 1508630; active = well fitted curve in the direction sought with a large enough effect; an effect the other way counts as inactive or inconclusive; also: % is scaled to controls: 0 for no effect and ±100 for the full control effect); conditions: SH-SY5Y GLuc-SERCaMP (Gaussia luciferase released on ER calcium loss) secretion, thapsigargin, luminescence; series mostly up to 38.4 µM
In short: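 GLuc-SERCaMP-expressing SH-SY5Y cells, pretreated 16 h with compound, are challenged with thapsigargin to empty ER calcium stores; after 4 h, coelenterazine is added directly to the medium and luminescence is imaged.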

[15] = biological target: Ubiquitin carboxyl-terminal hydrolase 1 (Homo sapiens) (UniProt O94782); assay: Inhibitors of USP1/UAF1: Pilot qHTS (AID 504865; active = well fitted curve in the direction sought with a large enough effect; an effect the other way counts as inactive or inconclusive;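 also: rhodamine fluorescence freed from ubiquitin-rhodamine substrate followed over time; top concentration of the series differs between compounds; % is scaled to controls: 0 for no effect and ±100 for the full control effect; nearly all actives have a fitted effect of over 35% in size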); conditions: purified USP1/UAF1, Ub-rhodamine cleavage fluorescence; series mostly up to 54.9 µM
In short: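 Enzyme-free wells gave the negative control, while test wells held 1nM USP1/UAF1 preincubated with compound for 15 min at room temperature. Ub-Rho at 150nM final started the reaction, and fluorescence at 480/540 nm was recorded kinetically.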

[16] = Confirmation and Secondary Assay for Modulators of Hemoglobin Beta Chain Splicing at IVS2 705 locus (AID 930; active = well fitted curve in the direction sought with a large enough effect; an effect the other way counts as inactive or inconclusive;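 also: HeLa cells stably expressing the EGFP-705 splicing reporter; GFP fluorescence per well restored by corrected splicing of the IVS2-705 intron in EGFP; % of control where 0% means no effect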); conditions: HeLa EGFP-705 splicing reporter, GFP fluorescence, 48 h; series mostly up to 38.3 µM
In short: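 Splice-correction reporter: EGFP cDNA split by beta-globin intron 2 bearing the 705 mutation, stably in HeLa. Compound incubation 2 days, 37C; fluorescent objects 5-250 µm summed per well.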

[17] = biological target: Cytochrome P450 2C19 (Homo sapiens) (UniProt P33261); assay: qHTS Assay for Inhibitors and Substrates of Cytochrome P450 2C19 (AID 899; active = well fitted curve in the direction sought with a large enough effect; an effect the other way counts as inactive or inconclusive; also: potency is read from the fitted curve at half-maximal effect; nearly all actives have a fitted effect of over 60% in size); conditions: recombinant CYP2C19, luciferin-H EGE luminescence; series mostly up to 57.1 µM
In short: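 Human CYP2C19 (5nM) with Luciferin-H EGE at 10uM (its KM) in 50mM KPO4 was preincubated with compound for 10 min at 37C. NADPH regeneration started a 60 min 37C reaction. Luciferin was read by luminescence, normalized to 57uM ketoconazole.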

[18] = qHTS Assay for Identification of Small Molecule Agonists for Hypoxia Response Element Signaling Pathway (AID 914; active = well fitted activation curve with a large enough effect in the signal ratio, with a control signal flat, not every such curve was filed as active; the % refers to the signal ratio; also: % of control where 0% means no effect); conditions: ME-180 (cervical carcinoma) HRE-bla reporter, beta-lactamase ratio, CoCl2, 17 h; activation: stronger effect = higher value
In short: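 Cells were plated overnight, pin-dosed with compound in a titration series, co-stimulated with EC50 CoCl2 and incubated 17 hours at 37 degrees Celsius. CCF4 substrate was then loaded, and AC50 values came from the 460nm/530nm ratio.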

[19] = measured here: cell count channel max response
[20] = measured here: lipid channel max response

Sequence of Cytochrome P450 1A2 (Homo sapiens) (P05177 whole entry, looked up): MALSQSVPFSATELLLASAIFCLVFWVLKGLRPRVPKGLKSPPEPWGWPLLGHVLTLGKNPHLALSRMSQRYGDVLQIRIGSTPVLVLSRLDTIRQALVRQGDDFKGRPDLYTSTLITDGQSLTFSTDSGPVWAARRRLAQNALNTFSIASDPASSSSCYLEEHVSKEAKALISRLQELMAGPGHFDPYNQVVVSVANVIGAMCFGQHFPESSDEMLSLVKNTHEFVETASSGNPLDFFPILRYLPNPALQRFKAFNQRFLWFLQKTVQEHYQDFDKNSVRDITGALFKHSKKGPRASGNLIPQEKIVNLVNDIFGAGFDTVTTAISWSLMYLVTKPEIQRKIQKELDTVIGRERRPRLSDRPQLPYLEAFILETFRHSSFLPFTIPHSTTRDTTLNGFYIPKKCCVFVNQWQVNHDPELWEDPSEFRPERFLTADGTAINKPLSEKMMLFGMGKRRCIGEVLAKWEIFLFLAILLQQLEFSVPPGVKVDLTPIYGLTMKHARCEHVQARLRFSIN
Sequence of Cytochrome P450 3A4 (Homo sapiens) (P08684 whole entry, looked up): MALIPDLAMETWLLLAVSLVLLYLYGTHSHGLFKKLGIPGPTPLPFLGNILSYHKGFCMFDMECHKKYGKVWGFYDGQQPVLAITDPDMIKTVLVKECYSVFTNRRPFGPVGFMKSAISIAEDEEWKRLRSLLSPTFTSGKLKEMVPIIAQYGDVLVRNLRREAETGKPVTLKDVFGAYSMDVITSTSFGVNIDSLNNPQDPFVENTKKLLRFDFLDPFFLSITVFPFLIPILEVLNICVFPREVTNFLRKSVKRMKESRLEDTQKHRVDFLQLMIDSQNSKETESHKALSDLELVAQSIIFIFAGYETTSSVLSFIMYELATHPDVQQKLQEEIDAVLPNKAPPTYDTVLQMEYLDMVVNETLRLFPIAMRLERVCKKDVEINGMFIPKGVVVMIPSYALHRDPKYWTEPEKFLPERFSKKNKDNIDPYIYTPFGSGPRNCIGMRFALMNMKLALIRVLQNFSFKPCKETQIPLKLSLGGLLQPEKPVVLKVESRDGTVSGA
Sequence of Glucocorticoid receptor (Homo sapiens) (P04150 whole entry, looked up, the tested form may be a part): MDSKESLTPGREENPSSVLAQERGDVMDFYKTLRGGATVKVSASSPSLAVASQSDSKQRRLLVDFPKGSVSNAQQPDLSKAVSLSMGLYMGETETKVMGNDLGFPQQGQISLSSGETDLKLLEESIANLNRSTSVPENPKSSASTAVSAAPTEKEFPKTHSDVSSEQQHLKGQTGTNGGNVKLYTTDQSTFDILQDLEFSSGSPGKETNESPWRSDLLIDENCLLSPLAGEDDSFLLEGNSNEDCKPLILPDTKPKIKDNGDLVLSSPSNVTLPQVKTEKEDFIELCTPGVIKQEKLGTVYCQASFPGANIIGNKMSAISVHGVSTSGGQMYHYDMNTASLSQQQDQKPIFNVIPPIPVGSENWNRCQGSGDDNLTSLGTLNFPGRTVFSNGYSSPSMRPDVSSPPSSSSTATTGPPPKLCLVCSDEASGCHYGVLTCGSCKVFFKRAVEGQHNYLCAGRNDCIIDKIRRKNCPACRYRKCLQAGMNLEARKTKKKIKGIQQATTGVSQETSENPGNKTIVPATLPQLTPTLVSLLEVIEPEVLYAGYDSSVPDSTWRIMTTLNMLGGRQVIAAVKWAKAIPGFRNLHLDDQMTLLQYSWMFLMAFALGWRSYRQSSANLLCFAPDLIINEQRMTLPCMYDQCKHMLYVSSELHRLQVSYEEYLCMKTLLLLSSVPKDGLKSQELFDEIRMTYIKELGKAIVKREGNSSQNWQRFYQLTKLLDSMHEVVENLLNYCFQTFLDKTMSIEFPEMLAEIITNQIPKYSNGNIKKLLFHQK
Sequence of Lysosomal acid glucosylceramidase (Homo sapiens) (P04062 whole entry, looked up): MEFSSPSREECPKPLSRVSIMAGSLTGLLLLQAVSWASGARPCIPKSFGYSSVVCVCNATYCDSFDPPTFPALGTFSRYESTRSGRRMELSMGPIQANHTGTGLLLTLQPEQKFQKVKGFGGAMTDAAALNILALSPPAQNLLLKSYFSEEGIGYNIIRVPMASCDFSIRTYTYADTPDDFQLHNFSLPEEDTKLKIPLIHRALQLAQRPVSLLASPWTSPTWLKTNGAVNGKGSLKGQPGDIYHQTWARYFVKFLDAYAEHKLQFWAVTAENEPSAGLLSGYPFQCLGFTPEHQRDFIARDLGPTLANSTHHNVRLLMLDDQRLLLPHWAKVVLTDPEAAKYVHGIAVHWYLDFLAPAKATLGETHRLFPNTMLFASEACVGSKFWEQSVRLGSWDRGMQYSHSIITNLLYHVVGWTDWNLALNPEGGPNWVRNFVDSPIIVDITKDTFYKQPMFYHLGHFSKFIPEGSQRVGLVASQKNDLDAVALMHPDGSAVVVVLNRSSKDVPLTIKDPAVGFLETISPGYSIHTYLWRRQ
Sequence of 3',5'-cyclic-AMP phosphodiesterase 4B (Homo sapiens) (Q07343 whole entry, looked up): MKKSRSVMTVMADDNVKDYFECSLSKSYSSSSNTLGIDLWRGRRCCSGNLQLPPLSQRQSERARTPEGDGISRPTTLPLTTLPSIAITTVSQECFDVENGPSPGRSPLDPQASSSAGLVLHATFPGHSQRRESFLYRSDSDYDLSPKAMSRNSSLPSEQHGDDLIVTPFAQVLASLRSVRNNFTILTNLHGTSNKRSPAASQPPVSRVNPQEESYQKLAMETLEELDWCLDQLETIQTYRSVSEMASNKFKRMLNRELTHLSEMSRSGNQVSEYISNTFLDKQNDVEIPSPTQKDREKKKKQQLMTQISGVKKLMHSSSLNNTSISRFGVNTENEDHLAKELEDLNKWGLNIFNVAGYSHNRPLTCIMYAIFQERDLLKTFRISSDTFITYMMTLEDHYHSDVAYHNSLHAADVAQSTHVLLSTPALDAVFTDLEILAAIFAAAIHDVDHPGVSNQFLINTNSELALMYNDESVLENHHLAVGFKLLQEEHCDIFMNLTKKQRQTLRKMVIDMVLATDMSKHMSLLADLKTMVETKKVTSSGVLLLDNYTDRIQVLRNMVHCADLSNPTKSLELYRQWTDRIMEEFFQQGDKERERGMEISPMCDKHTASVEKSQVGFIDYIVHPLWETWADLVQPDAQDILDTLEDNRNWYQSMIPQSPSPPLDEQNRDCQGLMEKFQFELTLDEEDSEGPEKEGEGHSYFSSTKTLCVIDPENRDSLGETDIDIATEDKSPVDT
Sequence of Ubiquitin carboxyl-terminal hydrolase 1 (Homo sapiens) (O94782 whole entry, looked up): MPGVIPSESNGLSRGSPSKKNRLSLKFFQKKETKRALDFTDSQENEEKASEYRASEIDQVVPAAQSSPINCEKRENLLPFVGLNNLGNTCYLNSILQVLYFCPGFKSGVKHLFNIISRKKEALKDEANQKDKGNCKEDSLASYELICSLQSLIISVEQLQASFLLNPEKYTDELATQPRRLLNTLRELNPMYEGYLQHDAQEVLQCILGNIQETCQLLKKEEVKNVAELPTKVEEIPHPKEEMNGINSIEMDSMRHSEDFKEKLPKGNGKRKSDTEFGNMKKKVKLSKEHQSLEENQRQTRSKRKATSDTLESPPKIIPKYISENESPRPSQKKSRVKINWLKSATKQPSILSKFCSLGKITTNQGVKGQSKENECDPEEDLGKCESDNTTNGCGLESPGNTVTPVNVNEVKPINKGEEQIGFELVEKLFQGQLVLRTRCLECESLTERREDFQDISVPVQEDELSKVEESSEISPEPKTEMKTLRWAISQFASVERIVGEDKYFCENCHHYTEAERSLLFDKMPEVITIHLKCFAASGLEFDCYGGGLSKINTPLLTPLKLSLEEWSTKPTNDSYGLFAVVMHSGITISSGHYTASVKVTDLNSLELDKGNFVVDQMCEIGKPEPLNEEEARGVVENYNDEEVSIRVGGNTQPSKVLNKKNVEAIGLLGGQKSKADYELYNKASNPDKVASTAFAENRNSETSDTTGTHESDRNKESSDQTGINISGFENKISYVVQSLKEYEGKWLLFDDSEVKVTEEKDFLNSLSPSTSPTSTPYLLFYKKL
Sequence of Cytochrome P450 2C19 (Homo sapiens) (P33261 whole entry, looked up): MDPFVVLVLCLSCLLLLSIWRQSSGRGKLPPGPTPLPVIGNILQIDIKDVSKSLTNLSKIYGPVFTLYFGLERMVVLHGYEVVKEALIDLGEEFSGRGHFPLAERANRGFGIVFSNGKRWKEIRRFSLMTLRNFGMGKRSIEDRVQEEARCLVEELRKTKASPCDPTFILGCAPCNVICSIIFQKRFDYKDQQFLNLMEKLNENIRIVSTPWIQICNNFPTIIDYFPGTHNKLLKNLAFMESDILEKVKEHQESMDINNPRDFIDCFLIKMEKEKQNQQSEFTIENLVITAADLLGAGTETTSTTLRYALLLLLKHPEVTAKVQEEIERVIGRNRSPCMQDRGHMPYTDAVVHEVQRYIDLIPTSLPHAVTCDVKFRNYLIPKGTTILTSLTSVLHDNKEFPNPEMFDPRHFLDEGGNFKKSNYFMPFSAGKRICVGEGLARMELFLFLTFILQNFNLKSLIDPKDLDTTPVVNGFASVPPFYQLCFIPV

| SMILES | Potency [1] | activity change, negative = inhibition [2] | Potency [3] | activity change, negative = inhibition [4] | activity, negative = inhibition [5] | Potency [6] | Potency [7] | outcome [8] | Potency [9] | Potency [10] | Potency [11] | outcome [12] | activity change, negative = inhibition [13] | max response [13, 19] [%] | max response [13, 20] [%] | Potency [14] | Potency [15] | outcome [16] | Potency [17] | activation [18] |
| --- | --- | --- | --- | --- | --- | --- | --- | --- | --- | --- | --- | --- | --- | --- | --- | --- | --- | --- | --- | --- |
| COc1ccc2[nH]cc(CCNc3cc(-c4ccccc4C(F)(F)F)ncn3)c2c1 | > 11.4 µM (inactive) | -26.7% (inactive) | 10 µM (active) | 14% (inactive) | 0.643% (inactive) | > 46 µM (inactive) | > 46 µM (inactive) | inactive | inactive | 5.01 µM (active) | inactive | inactive | 6.48% (inactive) | -3.31 | 0.275 | inactive |  |  |  |  |
| COc1cccc(Nc2ncc3nc(C)c(=O)n(CCc4ccccc4)c3n2)c1 | > 11.4 µM (inactive) | -17.7% (inactive) | 5.01 µM (active) | 3.56% (inactive) | -6.89% (inactive) | > 9.22 µM (inactive) | > 46 µM (inactive) | inactive |  | 7.94 µM (active) | inactive |  | -2.06% (inactive) | -10.5 | -13.8 | inactive | inactive |  |  |  |
| CN(C)Cc1ccccc1-c1nc(NCc2ccccc2)c2ccccc2n1 | > 11.4 µM (inactive) | 15.5% (inactive) | 1.26 µM (active) | -17.2% (inactive) | 4.49% (inactive) | > 46 µM (inactive) | > 46 µM (inactive) | inactive |  |  | inactive | inactive | 5.53% (inactive) | 1.11 | 6.16 | inactive | inactive | inactive |  |  |
| CC(=O)NCCNc1nc(-c2ccccc2Cl)nc2ccccc12 | > 11.4 µM (inactive) | 22.6% (inactive) | 7.94 µM (active) | -5.34% (inactive) | -10.3% (inactive) | > 46 µM (inactive) | > 46 µM (inactive) | inactive | inactive |  | inactive | inactive | 8.12% (inactive) | 11.5 | 20.7 | inactive |  |  | 3.98 µM (active) | 19.9% (inactive) |
| COc1ccc(C(=O)N2CCC3(CC2)CN(C(=O)NC(C)C)C3)cc1 | > 11.4 µM (inactive) | -5.05% (inactive) | inactive | 12.7% (inactive) | 0.0305% (inactive) |  | > 46 µM (inactive) | inactive | inactive |  |  |  | -0.224% (inactive) | -1.09 | 0.517 | inactive |  |  |  |  |
| COc1ccc(NC(=O)N2CC3(CCN(S(C)(=O)=O)CC3)C2)cc1 | > 11.4 µM (inactive) | -11.2% (inactive) | inactive | 24.5% (inactive) | 5.18% (inactive) |  | > 46 µM (inactive) | inactive | inactive |  |  |  | 4.64% (inactive) | -10.6 | -5.17 | inactive |  |  |  |  |
